Bioassay records (PubChem)
KLK7 zymogen act – proKLK7 zymogen activators, primary screen, biochemical, fluorescence intensity; purified proKLK7, EDANS-DABCYL substrate fluorescence; 100% is mature enzyme control, 0% vehicle; activation, % at 7 µM; Kallikrein-7 (Homo sapiens), P49862; hit rate 0.9% among 370,000; AID 652039, 2013;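 active means activation above the mean of all tested compounds plus 3 SD, computed per campaign excluding outliers beyond control limits, cut at about 13% in these data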
PLCb3 inh – human PLC-beta3 inhibitors, primary screen, biochemical, fluorescence; 1-phosphatidylinositol 4,5-bisphosphate phosphodiesterase beta-3 (Homo sapiens), Q01970; Purified PLC-beta3, fluorogenic substrate; inhibition, % at 12.2 µM; hit rate 0.18% among 370,000; in the data active means inhibition above about 11%;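 further: 0% = median of compound wells on plate and 100% = full blocker control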
ADAM10 inh – human ADAM10 inhibitors, primary screen, biochemical, QFRET, HTS | recombinant ADAM10, EDANS/DABCYL FRET peptide cleavage, 3 h | inhibition, % at 7 µM | hit rate 0.62% among 370,000 | AID 720582, 2013;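 active means inhibition above a per-campaign cutoff equal to the mean of compounds falling between control-based bounds plus 3 SD, cut at about 20% in these data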;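 further: 0% = DMSO wells while the 100% control is not disclosed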
Target sequence (O14672 214-748 limits assumed): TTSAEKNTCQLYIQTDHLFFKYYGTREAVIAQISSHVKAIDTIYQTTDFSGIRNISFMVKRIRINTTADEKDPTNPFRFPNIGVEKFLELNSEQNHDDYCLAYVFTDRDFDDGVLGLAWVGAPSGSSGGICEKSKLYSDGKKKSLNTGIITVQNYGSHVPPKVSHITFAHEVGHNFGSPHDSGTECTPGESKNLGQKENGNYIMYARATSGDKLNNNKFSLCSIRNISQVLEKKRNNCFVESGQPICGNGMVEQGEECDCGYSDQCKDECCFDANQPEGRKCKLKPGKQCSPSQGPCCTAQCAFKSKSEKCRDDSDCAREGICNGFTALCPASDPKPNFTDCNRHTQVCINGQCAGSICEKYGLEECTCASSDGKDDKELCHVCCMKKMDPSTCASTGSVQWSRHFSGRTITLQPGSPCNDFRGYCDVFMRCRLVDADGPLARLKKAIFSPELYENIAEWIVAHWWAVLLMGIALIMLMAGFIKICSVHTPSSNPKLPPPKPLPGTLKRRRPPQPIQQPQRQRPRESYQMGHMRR
ADAM17 inh – ADAM17 inhibitors, primary screen, biochemical, QFRET; Disintegrin and metalloproteinase domain-containing protein 17 (Homo sapiens), P78536; recombinant ADAM17, EDANS/DABCYL FRET peptide cleavage; inhibition, % at 6.95 µM; hit rate 0.83% among 370,000; AID 720648, 2013;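 active means inhibition above the mean of compounds lying between control limits plus 3 SD, set per campaign, cut at about 8.5% in these data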;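 further: 0% = DMSO-only wells as the low control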
PLC-gamma1 inh – PLC-gamma1 enzyme inhibitors, primary screen, biochemical, fluorescence, purified enzyme | fluorogenic substrate | inhibition, % at 12.2 µM | hit rate 0.84% among 370,000 | AID 720700, 2013; in the data active means inhibition above about 9.5%
ADAM10 ctr – ADAM10 inhibitors, counter-screen for ADAM17 exosite inhibitor project, biochemical, FRET, human ADAM10 | recombinant ADAM10, EDANS/DABCYL FRET peptide cleavage, 3 h | inhibition, % at 6.95 µM | shares compounds with ADAM17 inh | hit rate 47% among 2,900;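 active means mean inhibition over the triplicate runs exceeds the activity threshold set in the earlier primary screen, cut at about 20% in these data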;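 further: 0% = DMSO wells and 100% = marimastat wells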
ADAM17 confirm – ADAM17 inhibitors, hit retest, confirmation, biochemical, QFRET peptide cleavage | shares compounds with ADAM17 inh | recombinant ADAM17, EDANS/DABCYL QFRET peptide cleavage | inhibition, % at 6.95 µM | hit rate 65% among 2,900;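 active means mean inhibition across replicates above the hit cutoff set in the primary screen, cut at about 8.5% in these data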;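 further: 0% = DMSO wells and 100% = marimastat wells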
* marks the source's active call; other numbers are inactive results; i = inactive; . = no result given. Shown are actives, neighbours in structure and some others; about 2.9% of the full set was active somewhere.

SMILES	KLK7 zymogen act	PLCb3 inh	ADAM10 inh	ADAM17 inh	PLC-gamma1 inh	ADAM10 ctr	ADAM17 confirm
Nc1nc2ncc(CNc3ccc(C(=O)N[C@@H](CCC(=O)O)C(=O)O)cc3)nc2c(=O)[nH]1	-6	-149	i	-155	-123	.	.
O=C(N/N=C/c1cccnc1)C1CCCN(S(=O)(=O)c2ccccc2)C1 (stereo not drawn)	0	9	6	9.2*	6	8	7
COCc1ccc(C(=O)N2CCCC(N3CCN(c4cccc(Cl)c4)CC3)C2)s1 (stereo not drawn)	-1	2	0	-1	1	.	.
COc1ccc(C2Nc3ccccc3C(=O)N2O)cc1OC (stereo not drawn)	0	-16	-20	-10	-11	.	.
CCOC(=O)C1=C(CSc2nc3c(cc2C#N)CCC3)OC(N)=C(C#N)C1c1ccccc1 (stereo not drawn)	5	-124	-96	-30	-98	.	.
Cc1ccc(NC(=O)C(OC(=O)c2cc(C)oc2C)c2ccccc2)cc1 (stereo not drawn)	0	3	14	11*	-1	16	12*
Fc1ccccc1Cn1nnc2c(-n3ccnc3)ncnc21	0	4	10	8.7*	9	-8	0
COc1cc(NC(=O)C2CCCN(S(=O)(=O)c3cc(OC)ccc3OC)C2)cc(OC)c1 (stereo not drawn)	0	1	-2	1	0	.	.
COc1ccc(CCN(Cc2cccs2)S(=O)(=O)c2ccc(F)cc2)cc1OC	0	0	19	15*	6	10	7
O=c1[nH]c(=S)n(-c2ccc(Br)cc2)c2ncccc12	0	4	6	11*	8	20	11*
CN(Cc1ccccc1)C(=O)c1ccc(NC(=O)Cc2ccc(NC(=O)C3CCCN(C(=O)C4CCCCC4)C3)cc2)cc1 (stereo not drawn)	0	3	15	10*	7	14	5
COc1ccc(-c2noc(-c3ccccc3C(=O)Nc3cccnc3)n2)cc1	0	-3	5	-1	-2	.	.
COC(=O)C1=C(C)N(Cc2ccc(Cl)cc2)C(=S)NC1c1ccccc1 (stereo not drawn)	0	-1	10	3	1	.	.
Cc1ccc(-c2csc(Nc3ccccn3)n2)cc1	0	-3	8	9.0*	-1	27*	16*
COC(=O)c1ccc(CSc2nc3c(c(=O)n2-c2ccc(C)cc2)SCC3)o1	0	10	19	12*	7	12	6
CCOc1ccc(NC(=O)CN2CCN(c3ccc(F)cc3)CC2)cc1S(=O)(=O)N1CCCC1	0	7	-1	11*	7	2	5
COc1ccc(C)cc1N(C(=O)c1cccc(F)c1)c1nc2ccccc2s1	10	4	5	3	3	.	.
Cc1ccc(NC(=S)NCCc2ccc(F)cc2)c(C)c1	-1	1	-3	-2	0	.	.
CC1=C(C(=O)OCCNC(=O)c2ccccc2O)C(c2ccccc2[N+](=O)[O-])C(C(=O)OCC2CCCO2)=C(C)N1 (stereo not drawn)	0	5	15	13*	7	16	7
COc1ccc(C2CC(=O)c3c(O)cc(O)cc3O2)cc1O (stereo not drawn)	0	1	-12	-1	0	.	.
COC[C@@H]1CCCN1c1cccc2c1S(=O)(=O)N(C1CC1)CCCO2	0	-3	-8	-6	-2	.	.
Cc1cc(C)c(OCC(=O)NCC2COc3ccccc3O2)c(C)c1 (stereo not drawn)	-1	1	11	15*	4	9	5
